This test relates to MV4-11. The test can be described thus: CellTox Green cytotoxicity fluorescence relative to DMSO vehicle (fold of vehicle RFU); higher = more cell death (loss of membrane integrity), active = 2 or more. Here is the method:
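Paediatric AML cell lines (MV4-11, CMK, Kasumi-1; 4x10^4 cells/well, 96-well) treated with single compounds from the Selleckchem apoptosis library at 0.01, 0.1 and 1 µM. Cytotoxicity was read with CellTox Green (RFU, Ex 485/Em 520) at 24, 48 and 72 h and normalised to the 0.1% DMSO vehicle. Normalised RFU >= 2 was taken as a successful, cell-killing treatment.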

SMILES strings stand for the structures. Unmarked numbers belong to inactive results.

In the case of `Cn1cc(-c2ccc3c(c2)CCN3C(=O)Cc2cccc(C(F)(F)F)c2)c2c(N)ncnc21`, the “CellTox Green cytotoxicity fluorescence” value reads like this: (0.01 µM, 24 h) 0.987; (0.01 µM, 48 h) 0.984; (0.01 µM, 72 h) 0.979; (0.1 µM, 24 h) 0.986; (0.1 µM, 48 h) 0.981; (0.1 µM, 72 h) 0.977. For the same molecule, the “CellTox Green cytotoxicity fluorescence” value runs as follows: (1 µM, 24 h) 1.05; (1 µM, 48 h) 1.34; (1 µM, 72 h) 1.77.
For `Nc1cccc2c1CN(C1CCC(=O)NC1=O)C2=O` (stereo unspecified) [Lenalidomide], the “CellTox Green cytotoxicity fluorescence” value (0.01 µM, 24 h) was 0.939; the “CellTox Green cytotoxicity fluorescence” value (0.01 µM, 48 h) was 0.942; the “CellTox Green cytotoxicity fluorescence” value (0.01 µM, 72 h) was 0.935; the “CellTox Green cytotoxicity fluorescence” value (0.1 µM, 24 h) was 0.943; the “CellTox Green cytotoxicity fluorescence” value (0.1 µM, 48 h) is 0.929; the “CellTox Green cytotoxicity fluorescence” value (0.1 µM, 72 h) is 0.915. Further, the “CellTox Green cytotoxicity fluorescence” value was 0.952 (1 µM, 24 h); 0.958 (1 µM, 48 h); 0.944 (1 µM, 72 h).
With `CCO[C@@H]1OC(=O)C[C@@H]1NC(=O)[C@@H]1CCCN1C(=O)[C@@H](NC(=O)c1ccc(N)c(Cl)c1)C(C)(C)C`, the “CellTox Green cytotoxicity fluorescence” value by setting is: (0.01 µM, 24 h) 0.972; (0.01 µM, 48 h) 0.981; (0.01 µM, 72 h) 0.987; (0.1 µM, 24 h) 0.995; (0.1 µM, 48 h) 0.989; (0.1 µM, 72 h) 0.996. Besides, the “CellTox Green cytotoxicity fluorescence” value is 1 (1 µM, 24 h); 1 (1 µM, 48 h); 1.01 (1 µM, 72 h).
Consider `CN(C)CC[C@H](CSc1ccccc1)Nc1ccc(S(=O)(=O)NC(=O)c2ccc(N3CCN(Cc4ccccc4-c4ccc(Cl)cc4)CC3)cc2)cc1[N+](=O)[O-]`, for which the “CellTox Green cytotoxicity fluorescence” value by setting is: (0.01 µM, 24 h) 0.961; (0.01 µM, 48 h) 1.15; (0.01 µM, 72 h) 1.31; (0.1 µM, 24 h) 1.08; (0.1 µM, 48 h) 1.59; (0.1 µM, 72 h) 1.88. For the same molecule, the “CellTox Green cytotoxicity fluorescence” value was 1.27 (1 µM, 24 h); 2.34 (active) (1 µM, 48 h); 2.59 (active) (1 µM, 72 h).

These data come from the supplement of paper PMC7595190.
